L3MBTL1 block: L3MBTL1 (human) inhibition; AlphaScreen L3MBTL1–H3K9me1 peptide binding; 230,000 tested, 0.66% active; Potency, µM (titrated, usually from 57.1 µM), for the others: at the highest dose activity, negative = inhibition, hits mostly inhibitors; further: on the % scale 0 is the no-effect control and ±100 the full control effect; nearly all actives have a fitted effect of over 60% in size
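First, the protein-peptide complex forms for 30 min at room temperature (L3MBTL1 50 nM, biotinylated H3K9me1 peptide 75 nM). Next, compounds are pin-transferred and incubated 30 min. Finally, AlphaScreen beads are added and read after 30 min.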
JMJD2A Tudor: JMJD2A Tudor domain (human) inhibition | O75164 | AlphaScreen JMJD2A-Tudor / H3K4me3 peptide binding | Potency, µM (highest dose often 114 µM), for the others: at the highest dose activity change, negative = inhibition, hits mostly inhibitors | 390,000 tested, 4.4% active | AID 504339; further: on the % scale 0 is the no-effect control and ±100 the full control effect; nearly all actives have a fitted effect of over 50% in size
HP1b chromo inh: inhibitors of HP1-beta chromodomain binding to methylated histone tails; P83916; AlphaScreen HP1-beta / biotin-H3K9me3 peptide binding; Potency, µM (titrated, usually from 114 µM), without a hit: at the top dose activity change, negative = inhibition, actives largely listed as inhibitors; 390,000 tested, 0.56% active; further: nearly all actives have a fitted effect of over 70% in size
Target sequence (P83916 whole entry, looked up): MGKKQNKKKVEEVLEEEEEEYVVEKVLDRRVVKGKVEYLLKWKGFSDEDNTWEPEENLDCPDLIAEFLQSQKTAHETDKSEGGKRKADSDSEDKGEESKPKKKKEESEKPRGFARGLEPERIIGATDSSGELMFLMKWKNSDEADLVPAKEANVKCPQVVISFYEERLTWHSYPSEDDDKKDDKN
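Compound inhibition of the preformed complex between 50 nM HP1-beta and 50 nM biotinylated H3K9me3 peptide was read by AlphaScreen. Buffer was PBS pH 7.4 with 0.01% Tween-20. Incubations ran 30 min at room temperature, with 10 ug/mL donor/acceptor beads.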
GLS inhibitor: glutaminase GLS (human) inhibition; O94925; GLS enzymatic activity, qHTS titration; Potency, µM (doses to about 45.5 µM), for inactives: top-dose activity change, negative = inhibition, most hits filed as inhibitors; 410,000 tested, 0.21% active; further: on the % scale 0 is the no-effect control and ±100 the full control effect
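Two-point fluorescence kinetic (t0, 30 min RT) for hKGA; glutamate detected via glutamate oxidase–HRP–Amplex Red. Substrate: 1 mM L-glutamine solution; buffer 45 mM KH2PO4, pH 8.2.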
G9a block: blocks human histone lysine methyltransferase G9a; Q96KQ7; G9a H3K9 monomethylation, AlphaScreen, 2 h; Potency, µM (titrated, usually from 102 µM), without a hit: at the top dose activity, negative = inhibition, actives largely listed as inhibitors; 350,000 tested, 8.8% active; AID 504332; further: on the % scale 0 is the no-effect control and ±100 the full control effect; nearly all actives have a fitted effect of over 75% in size
Target sequence (Q96KQ7 913-1193 limits assumed): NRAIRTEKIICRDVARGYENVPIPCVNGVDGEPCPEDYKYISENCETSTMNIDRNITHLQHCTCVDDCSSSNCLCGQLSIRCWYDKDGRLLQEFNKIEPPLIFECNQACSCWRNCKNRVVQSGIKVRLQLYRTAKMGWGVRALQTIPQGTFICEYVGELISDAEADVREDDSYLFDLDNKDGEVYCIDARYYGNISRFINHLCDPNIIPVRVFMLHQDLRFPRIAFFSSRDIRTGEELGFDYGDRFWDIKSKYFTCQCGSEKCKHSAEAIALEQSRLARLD
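Compounds were preincubated with 20 nM G9a for 15 min, after which biotinylated H3K9 peptide (500 nM) and SAM (20 uM) started a 2 h room-temperature reaction. Monomethylated product was quantified by antibody-based AlphaScreen chemiluminescence.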
BAZ2B block: blocks human BAZ2B | AlphaScreen BAZ2B-H3K14Ac peptide displacement | Potency, µM (titrated, usually from 114 µM), without a hit: at the top dose activity change, negative = inhibition, actives largely listed as inhibitors | 360,000 tested, 4.4% active | AID 504333; further: on the % scale 0 is the no-effect control and ±100 the full control effect; nearly all actives have a fitted effect of over 60% in size
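Multi-concentration screen (max 110 uM) measuring displacement of acetylated histone H3 peptide from BAZ2B by AlphaScreen, using 50 nM protein, 50 nM peptide and 10 ug/mL streptavidin donor plus Ni-chelate acceptor beads.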
* = called active by the depositor; ? = inconclusive; / = no result given; [ ] = remark or other dose. Shown are actives, neighbours in structure and some others; about 10% of the full set was active somewhere. The call rests on the fitted dose curve; in most records, active means well fitted curve in the direction sought with a large enough effect; inconclusive means small, poorly fitted or top-dose-only effect, or another doubt; inactive means no such curve, though single readings can be large; an effect the other way counts as inactive or inconclusive. Potency means the concentration at half of the fitted maximal effect.

SMILES	L3MBTL1 block	JMJD2A Tudor	HP1b chromo inh	GLS inhibitor	G9a block	BAZ2B block
COc1ccc2nc(NC(=O)C3CCN(S(=O)(=O)c4cccs4)CC3)sc2c1	/	100µM*	17%	7%	3%[59 µM]	-4%
O=[N+]([O-])c1cccc(/C=N/NC2=NCCCCC2)c1	0%	-6%	45%	3%	1%[59 µM]	1%
Cc1ccc(C(C)C)c(OCC(=O)Nc2ccc(S(=O)(=O)Nc3onc(C)c3C)cc2)c1	/	-28%	0%	12%	-15%[59 µM]	56µM*
Cc1cc2c(s1)c1cnn(Cc3c(F)ccc(F)c3Cl)c(=O)c1n2C	/	-29%	/	/	/	/
N#CCN(CC#N)C(=O)C1c2ccccc2Oc2ccccc21	/	40µM*	14%	65%	/	-7%
O=C(NC1CC1)C(=O)c1c[nH]c2ccccc12	/	5%	38%	-4%	/	?
CCc1c(C(C)S(=O)(=O)c2ccc(C)cc2)[nH]c(=O)n1-c1ccc(C)cc1 (stereo unspecified)	/	-29%	24%	7%	8.9µM*	-21%
c1ccc(N2CCN(Cc3nnc(-c4ccc5c(c4)OCO5)o3)CC2)cc1	/	5%	27%	12%	-1%[59 µM]	-21%
Nc1sccc1C(=O)c1ccccc1	-6%	-36%	-15%	15%	45µM*	-9%
CCOc1cc(CNc2ccc3c(c2)OCCO3)cc(Br)c1OCC(N)=O	-18%	50µM*	-39%	-1%	13µM*	45µM*
CC1=C(C(=O)OC2CCCC2)C(c2ccc(F)cc2F)CC(=O)N1 (stereo unspecified)	/	-9%	34%	8%	-3%[59 µM]	-1%
C(=C\c1ccccc1)/CSc1nnc(-c2ccccn2)n1Cc1ccco1	-8%	?	15%	-8%	16µM*	-35%
Oc1ccccc1CNc1ccc2c(c1)OCCO2	-27%	-35%	4%	4%	?	?
COc1ccc(C2Nc3ccccc3C(=O)N2Cc2ccccc2)cc1COc1cccc(C)c1 (stereo unspecified)	/	-12%	/	/	/	/
CC(=O)Nc1ccc(C=NNc2ccc(S(=O)(=O)Nc3ccccc3C(=O)O)cc2[N+](=O)[O-])cc1	?	50µM*	?	?	/	/
S=c1[nH]nc(-c2cc(-c3ccco3)[nH]n2)n1-c1ccccc1Cl	?	89µM*	-6%	?	4.5µM*	50µM*
Cc1nn(CC(=O)NCCc2ccco2)c(=O)c2nn(-c3ccccc3)c(C)c12	/	-33%	4%[57 µM]	-3%	?	?
O=C(Nc1ccccc1N1CCCC1)C1CCN(C(=O)c2ccc(Cl)cc2)CC1	0%	-29%	-12%	-23%	50µM*	-10%
Cc1cc(/C=N/n2cnnc2)c(C)n1-c1cccc(Cl)c1	-2%	-30%	-5%	-7%	6%[12.7 µM]	?
C=CCn1c(NCc2ccco2)nc2ccccc21	2%	-4%	38%	5%	-4%[59 µM]	-30%
C[C@H](CO)N1C[C@H](C)[C@@H](CN(C)CC2CCCCC2)Oc2c(NC(=O)Cc3ccccc3)cccc2C1=O	-7%	56µM*	-4%	11%	/	/
CCOc1cc(/C=N/NC(=O)c2ccc(-c3csc(Nc4ccc(C)cc4)n3)cc2)ccc1OCC(=O)O	-17%	?	18%	?	45µM*	25µM*
COc1ccc(C)c2sc(N(Cc3cccnc3)C(=O)C3CCCCC3)nc12	/	-28%	31%	-4%	-31%[59 µM]	-6%
Cc1ccc(Nc2nc(N)c([N+](=O)[O-])c(N3CCOCC3)n2)cc1C	-16%	?	-23%	-13%	?	-15%
CCCc1nn2c(=O)cc(COC(=O)c3cccc(NC(=O)c4ccc(OCC)cc4)c3)nc2s1	/	-13%	20%	-3%	-4%[12.7 µM]	-7%
SMILES	L3MBTL1 block	JMJD2A Tudor	HP1b chromo inh	GLS inhibitor	G9a block	BAZ2B block
Cn1c(SCC(=O)c2cc3ccccc3o2)nnc1-c1ccccc1	-1%	?	3%	0%	11µM*	-8%
CC(=O)c1c(C)[nH]c(C(=O)OCC(=O)Nc2cc(S(=O)(=O)N3CCCC3)ccc2Cl)c1C	2%	-7%	19%	-11%	18%[59 µM]	-5%
O=C(NCc1ccccc1)/C(=C/c1ccccc1)NC(=O)c1ccco1	/	-5%	8%	-4%	25%[59 µM]	5%
CC(=O)Nc1ccc(N/C(C)=C/C(=O)c2cccnc2)cc1	-6%	-3%	29%	9%	-3%[59 µM]	-8%
CCn1c(O)c(/C=N/n2cnnc2)sc1=S	-3%	56µM*	-21%	6%	18µM*	?
O=C1/C(=C/c2cccs2)SC(=S)N1c1cccc(O)c1	-9%	16µM*	-31%	14%	?	?
COc1ccc(C2C(C(C)=O)=C(O)C(=O)N2CCc2ccccc2)c(OC)c1 (stereo unspecified)	/	32µM*	11%	-7%	?	?
CC1(OC(=O)CCc2ccccc2)C(=O)C=C2C=C3CCCN3C=C2C1=O (stereo unspecified)	/	56µM*	-9%	-20%	-39%[59 µM]	56µM*
COc1ccc(NC(=O)CN(c2cccc(C)c2C)S(=O)(=O)c2ccccc2)cc1OC	/	?	-3%	6%	-45%[59 µM]	?
Cc1nc2nc(SCC(=O)NCCc3ccc(Cl)cc3)nn2c(C)c1Cc1ccccc1	/	-27%	2%	-5%	-3%[59 µM]	-15%
CC(C)(C)NC(=O)CN1C(=O)/C(=C/c2ccccc2)SC1=S	?	-10%	19%	2%	16%[12.7 µM]	-4%
O=C(O)c1ccc(COc2ccccc2/C=C2\NC(=O)N(Cc3ccc(F)cc3)C2=O)cc1	-1%	-24%	9%	4%	?	1%
COc1ccc(-c2noc(CC(=O)N(C)c3cccc(C)c3)n2)cc1	/	-3%	49%	-17%	6%[59 µM]	-16%
CN(C)c1cc(-c2cccc(NS(C)(=O)=O)c2)ncn1	/	/	/	/	-9%[0.501 µM]	/
O=C(NC(=S)Nc1ccc(Cc2ccncc2)cc1)c1ccccc1F	0%	-31%	-14%	-7%	79µM*	-21%
